Key:
Experiment in all cases: DAPPL (digital affinity profiling via proximity ligation, sequencing); 10 mM Tris-HCl pH 7.5, 50 mM NaCl, 1 mM DTT, 4% glycerol, room temperature, 30 min; GST-TFs on glutathione beads, 16-mer random dsDNA library, 0.1% formaldehyde crosslink after washing; high values mean tight binding
FLI1 = molecular target: T1, FLI1 (Homo sapiens, UniProt Q01543 1-452); conditions: protein: recombinant; tags: N-terminal GST; dsDNA, one strand shown
T1 sequence: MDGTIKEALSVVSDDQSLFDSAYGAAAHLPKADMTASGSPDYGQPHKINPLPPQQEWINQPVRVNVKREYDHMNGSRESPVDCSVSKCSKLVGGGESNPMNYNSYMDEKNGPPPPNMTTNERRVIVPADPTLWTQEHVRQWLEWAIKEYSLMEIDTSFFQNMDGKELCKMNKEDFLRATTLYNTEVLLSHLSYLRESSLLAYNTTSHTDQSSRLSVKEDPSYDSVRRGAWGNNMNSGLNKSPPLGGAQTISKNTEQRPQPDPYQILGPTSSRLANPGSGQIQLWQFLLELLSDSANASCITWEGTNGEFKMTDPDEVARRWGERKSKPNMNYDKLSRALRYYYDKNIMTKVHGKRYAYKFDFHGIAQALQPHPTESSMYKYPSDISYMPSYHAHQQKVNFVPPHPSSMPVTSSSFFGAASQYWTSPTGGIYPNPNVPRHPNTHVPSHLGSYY
Outline: (§1)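 Human transcription factors were made in yeast as GST fusions, captured on glutathione beads and barcoded with DNA. With a tag-only sample included, the pool was incubated with 200 nmole of a random double-stranded 16-mer DNA library in Tris/NaCl/DTT/glycerol buffer at room temperature for 30 min, then crosslinked with 0.1% formaldehyde after washing, ligated by proximity, amplified and sequenced. For binding signal, each hexamer's read frequency for a factor is divided by its frequency for the tag-only sample.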

ELK1 = molecular target: T2, ELK1 (Homo sapiens, UniProt P19419 1-428); conditions: protein: recombinant; tags: N-terminal GST; dsDNA, one strand shown
T2 sequence: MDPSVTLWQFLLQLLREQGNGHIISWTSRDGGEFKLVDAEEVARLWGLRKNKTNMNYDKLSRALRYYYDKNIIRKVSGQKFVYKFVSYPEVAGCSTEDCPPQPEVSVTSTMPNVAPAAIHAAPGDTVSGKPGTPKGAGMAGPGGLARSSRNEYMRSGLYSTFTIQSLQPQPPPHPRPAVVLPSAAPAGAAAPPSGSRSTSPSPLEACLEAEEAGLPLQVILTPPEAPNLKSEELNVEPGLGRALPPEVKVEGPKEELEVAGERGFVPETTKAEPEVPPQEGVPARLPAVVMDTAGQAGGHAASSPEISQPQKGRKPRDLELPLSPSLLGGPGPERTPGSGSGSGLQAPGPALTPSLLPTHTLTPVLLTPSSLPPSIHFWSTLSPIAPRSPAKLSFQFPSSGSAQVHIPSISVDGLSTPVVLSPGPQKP
Outline: as §1

GABPA = molecular target: T3, GABPA (Homo sapiens, UniProt Q06546 1-454); conditions: protein: recombinant; tags: N-terminal GST; dsDNA, one strand shown
T3 sequence: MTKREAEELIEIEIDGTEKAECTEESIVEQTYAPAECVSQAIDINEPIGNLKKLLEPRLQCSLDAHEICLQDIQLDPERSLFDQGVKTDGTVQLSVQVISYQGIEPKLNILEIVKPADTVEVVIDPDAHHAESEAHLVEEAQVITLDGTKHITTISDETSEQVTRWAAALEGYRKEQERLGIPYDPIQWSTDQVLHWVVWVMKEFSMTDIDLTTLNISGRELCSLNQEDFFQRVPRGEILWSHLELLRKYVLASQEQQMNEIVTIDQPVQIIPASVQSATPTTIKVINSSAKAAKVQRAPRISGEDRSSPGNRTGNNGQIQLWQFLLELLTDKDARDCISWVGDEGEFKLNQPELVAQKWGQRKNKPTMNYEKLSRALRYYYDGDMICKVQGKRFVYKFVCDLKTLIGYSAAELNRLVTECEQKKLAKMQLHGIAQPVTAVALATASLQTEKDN
Outline: as §1

ERG = molecular target: T4, ERG (Homo sapiens, UniProt P11308 1-479); conditions: protein: recombinant; tags: N-terminal GST; dsDNA, one strand shown
T4 sequence: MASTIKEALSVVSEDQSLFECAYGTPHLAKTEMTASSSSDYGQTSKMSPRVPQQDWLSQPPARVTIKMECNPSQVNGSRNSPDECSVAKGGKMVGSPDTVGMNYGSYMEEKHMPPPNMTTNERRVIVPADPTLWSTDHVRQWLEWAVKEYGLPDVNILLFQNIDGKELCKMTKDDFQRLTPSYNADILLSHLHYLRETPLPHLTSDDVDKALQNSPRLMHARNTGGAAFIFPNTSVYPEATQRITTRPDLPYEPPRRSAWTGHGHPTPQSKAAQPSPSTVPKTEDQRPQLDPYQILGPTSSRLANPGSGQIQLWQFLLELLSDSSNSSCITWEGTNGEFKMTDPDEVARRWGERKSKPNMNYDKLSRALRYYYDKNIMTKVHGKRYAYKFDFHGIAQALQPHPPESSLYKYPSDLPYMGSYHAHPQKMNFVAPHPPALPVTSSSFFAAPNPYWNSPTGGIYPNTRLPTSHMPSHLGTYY
Outline: as §1

ELF1 = ELF1 (Homo sapiens, UniProt P32519 1-619); conditions: protein: recombinant; tags: N-terminal GST; dsDNA, one strand shown
Outline: as §1

EHF = molecular target: T5, EHF (Homo sapiens, UniProt Q9NZC4 1-300); conditions: protein: recombinant; tags: N-terminal GST; dsDNA, one strand shown
T5 sequence: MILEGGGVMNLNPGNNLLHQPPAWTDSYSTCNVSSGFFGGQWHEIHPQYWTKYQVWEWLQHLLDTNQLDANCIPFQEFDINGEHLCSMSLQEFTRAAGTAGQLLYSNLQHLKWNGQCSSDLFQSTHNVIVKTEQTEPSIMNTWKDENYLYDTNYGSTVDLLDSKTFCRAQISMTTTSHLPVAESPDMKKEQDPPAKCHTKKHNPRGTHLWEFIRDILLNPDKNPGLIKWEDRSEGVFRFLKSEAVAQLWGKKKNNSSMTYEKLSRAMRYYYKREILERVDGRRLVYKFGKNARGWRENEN
Outline: as §1

SPI1 = SPI1 (Homo sapiens, UniProt P17947 1-270); conditions: protein: recombinant; tags: N-terminal GST; dsDNA, one strand shown
Outline: as §1

SPIB = SPIB (Homo sapiens, UniProt Q01892 1-262); conditions: protein: recombinant; tags: N-terminal GST; dsDNA, one strand shown
Outline: as §1

ELK3 = molecular target: T6, ELK3 (Homo sapiens, UniProt P41970 1-407); conditions: protein: recombinant; tags: N-terminal GST; dsDNA, one strand shown
T6 sequence: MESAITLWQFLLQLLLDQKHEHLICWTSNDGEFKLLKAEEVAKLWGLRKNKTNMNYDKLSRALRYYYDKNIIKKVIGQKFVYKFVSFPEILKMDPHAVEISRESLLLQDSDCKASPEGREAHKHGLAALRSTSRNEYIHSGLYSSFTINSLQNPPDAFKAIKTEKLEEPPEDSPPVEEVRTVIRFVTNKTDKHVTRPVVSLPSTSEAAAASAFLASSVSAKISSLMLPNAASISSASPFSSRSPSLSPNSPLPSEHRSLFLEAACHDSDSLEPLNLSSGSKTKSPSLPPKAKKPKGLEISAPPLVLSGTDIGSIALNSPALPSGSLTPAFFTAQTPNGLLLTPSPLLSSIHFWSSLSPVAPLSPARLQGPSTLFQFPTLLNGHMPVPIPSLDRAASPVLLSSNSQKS
Outline: as §1

FEV = molecular target: T7, FEV (Homo sapiens, UniProt Q99581 1-238); conditions: protein: recombinant; tags: N-terminal GST; dsDNA, one strand shown
T7 sequence: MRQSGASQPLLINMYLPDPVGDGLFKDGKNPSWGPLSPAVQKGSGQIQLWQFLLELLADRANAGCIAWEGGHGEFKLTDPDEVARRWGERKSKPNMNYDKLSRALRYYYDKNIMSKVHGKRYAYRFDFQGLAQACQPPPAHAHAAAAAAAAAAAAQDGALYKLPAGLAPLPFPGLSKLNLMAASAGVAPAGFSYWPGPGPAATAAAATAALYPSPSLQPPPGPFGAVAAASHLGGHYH
Outline: as §1

ETV5 = ETV5 (Homo sapiens, UniProt P41161 1-510); conditions: protein: recombinant; tags: N-terminal GST; dsDNA, one strand shown
Outline: as §1

HSF1 = HSF1 (Homo sapiens, UniProt Q00613 1-529); conditions: protein: recombinant; tags: N-terminal GST; chain copies: 3; dsDNA, one strand shown
Outline: as §1

SPIC = molecular target: T8, SPIC (Homo sapiens, UniProt Q8N5J4 1-248); conditions: protein: recombinant; tags: N-terminal GST; dsDNA, one strand shown
T8 sequence: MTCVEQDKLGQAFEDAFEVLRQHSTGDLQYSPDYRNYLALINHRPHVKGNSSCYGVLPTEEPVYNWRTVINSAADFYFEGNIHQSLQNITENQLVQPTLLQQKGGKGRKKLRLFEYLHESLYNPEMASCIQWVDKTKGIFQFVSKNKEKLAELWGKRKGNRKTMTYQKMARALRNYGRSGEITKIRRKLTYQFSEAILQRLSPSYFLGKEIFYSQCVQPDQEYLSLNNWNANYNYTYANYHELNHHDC
Outline: as §1

ELF4 = ELF4 (Homo sapiens, UniProt Q99607 1-663); conditions: protein: recombinant; tags: N-terminal GST; dsDNA, one strand shown
Outline: as §1

ELK4 = molecular target: T9, ELK4 (Homo sapiens, UniProt P28324-2 1-405); conditions: protein: recombinant; tags: N-terminal GST; dsDNA, one strand shown
T9 sequence: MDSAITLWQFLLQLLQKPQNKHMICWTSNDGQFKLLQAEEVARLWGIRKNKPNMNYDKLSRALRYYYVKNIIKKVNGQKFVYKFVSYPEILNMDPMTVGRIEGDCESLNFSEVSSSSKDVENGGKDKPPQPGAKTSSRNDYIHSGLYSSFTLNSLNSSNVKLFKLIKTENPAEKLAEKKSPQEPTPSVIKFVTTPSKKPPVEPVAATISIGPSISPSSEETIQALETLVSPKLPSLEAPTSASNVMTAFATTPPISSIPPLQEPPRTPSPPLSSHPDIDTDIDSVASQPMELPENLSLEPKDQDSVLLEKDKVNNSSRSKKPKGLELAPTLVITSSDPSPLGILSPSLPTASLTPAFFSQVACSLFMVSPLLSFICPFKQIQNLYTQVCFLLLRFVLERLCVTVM
Outline: as §1

ETV2 = molecular target: T10, ETV2 (Homo sapiens, UniProt O00321 1-342); conditions: protein: recombinant; tags: N-terminal GST; dsDNA, one strand shown
T10 sequence: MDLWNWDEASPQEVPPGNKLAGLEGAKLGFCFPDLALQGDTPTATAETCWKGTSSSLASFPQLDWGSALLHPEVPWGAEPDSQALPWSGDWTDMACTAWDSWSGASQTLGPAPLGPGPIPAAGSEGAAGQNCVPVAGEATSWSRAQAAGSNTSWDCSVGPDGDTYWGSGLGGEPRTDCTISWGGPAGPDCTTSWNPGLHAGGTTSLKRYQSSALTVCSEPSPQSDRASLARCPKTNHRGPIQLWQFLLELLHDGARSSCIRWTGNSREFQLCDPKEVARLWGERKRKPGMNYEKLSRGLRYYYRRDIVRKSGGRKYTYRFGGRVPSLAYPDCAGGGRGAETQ
Outline: as §1

ELF3 = molecular target: T11, ELF3 (Homo sapiens, UniProt P78545 1-371); conditions: protein: recombinant; tags: N-terminal GST; dsDNA, one strand shown
T11 sequence: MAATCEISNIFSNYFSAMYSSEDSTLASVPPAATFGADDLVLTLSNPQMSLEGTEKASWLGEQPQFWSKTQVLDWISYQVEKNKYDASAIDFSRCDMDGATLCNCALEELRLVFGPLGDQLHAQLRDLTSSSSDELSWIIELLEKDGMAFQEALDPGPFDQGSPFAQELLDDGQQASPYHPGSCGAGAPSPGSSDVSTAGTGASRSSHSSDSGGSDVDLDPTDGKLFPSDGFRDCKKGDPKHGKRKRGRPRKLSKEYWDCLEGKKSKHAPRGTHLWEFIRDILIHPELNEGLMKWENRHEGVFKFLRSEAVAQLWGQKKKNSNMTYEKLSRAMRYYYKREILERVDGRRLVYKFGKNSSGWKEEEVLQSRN
Outline: as §1

CRX = CRX (Homo sapiens, UniProt O43186 1-299); conditions: protein: recombinant; tags: N-terminal GST; dsDNA, one strand shown
Outline: as §1

ETV1 = ETV1 (Homo sapiens, UniProt P50549 1-477); conditions: protein: recombinant; tags: N-terminal GST; dsDNA, one strand shown
Outline: as §1

Chain of ETV1 (P50549 whole entry): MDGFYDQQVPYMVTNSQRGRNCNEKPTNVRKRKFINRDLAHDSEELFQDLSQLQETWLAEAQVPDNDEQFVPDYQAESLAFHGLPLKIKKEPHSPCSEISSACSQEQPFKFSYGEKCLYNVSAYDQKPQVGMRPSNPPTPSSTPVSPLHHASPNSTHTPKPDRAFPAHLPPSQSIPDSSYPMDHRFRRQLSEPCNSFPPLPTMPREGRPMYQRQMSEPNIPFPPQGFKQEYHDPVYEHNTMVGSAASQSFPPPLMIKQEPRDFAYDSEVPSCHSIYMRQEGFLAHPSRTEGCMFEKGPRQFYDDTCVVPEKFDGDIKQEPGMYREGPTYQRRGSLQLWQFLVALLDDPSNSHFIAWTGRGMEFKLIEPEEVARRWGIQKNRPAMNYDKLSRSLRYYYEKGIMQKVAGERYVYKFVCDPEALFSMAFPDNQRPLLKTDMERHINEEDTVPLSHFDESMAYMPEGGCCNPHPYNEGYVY
Chain of ETV5 (P41161 whole entry): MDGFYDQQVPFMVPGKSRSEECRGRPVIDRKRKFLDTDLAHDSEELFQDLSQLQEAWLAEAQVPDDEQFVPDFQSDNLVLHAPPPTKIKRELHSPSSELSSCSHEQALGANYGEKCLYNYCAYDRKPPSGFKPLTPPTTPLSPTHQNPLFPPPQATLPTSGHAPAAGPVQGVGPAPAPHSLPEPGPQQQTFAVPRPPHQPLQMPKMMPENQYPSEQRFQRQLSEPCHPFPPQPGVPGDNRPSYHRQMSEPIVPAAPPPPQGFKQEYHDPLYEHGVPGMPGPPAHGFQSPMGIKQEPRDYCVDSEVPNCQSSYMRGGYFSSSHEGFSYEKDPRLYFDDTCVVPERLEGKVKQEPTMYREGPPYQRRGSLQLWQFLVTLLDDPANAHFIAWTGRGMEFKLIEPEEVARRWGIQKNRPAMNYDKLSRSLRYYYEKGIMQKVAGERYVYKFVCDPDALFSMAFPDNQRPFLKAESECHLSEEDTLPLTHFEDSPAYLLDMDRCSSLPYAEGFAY
Chain of SPIB (Q01892 whole entry): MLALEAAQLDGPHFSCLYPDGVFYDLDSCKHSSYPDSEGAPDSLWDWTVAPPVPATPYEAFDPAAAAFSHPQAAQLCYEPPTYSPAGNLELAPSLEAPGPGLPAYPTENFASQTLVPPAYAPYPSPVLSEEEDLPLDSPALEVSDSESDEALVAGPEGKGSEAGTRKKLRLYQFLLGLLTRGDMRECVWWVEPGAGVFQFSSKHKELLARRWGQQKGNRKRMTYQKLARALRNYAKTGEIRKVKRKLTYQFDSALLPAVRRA
Chain of ELF4 (Q99607 whole entry): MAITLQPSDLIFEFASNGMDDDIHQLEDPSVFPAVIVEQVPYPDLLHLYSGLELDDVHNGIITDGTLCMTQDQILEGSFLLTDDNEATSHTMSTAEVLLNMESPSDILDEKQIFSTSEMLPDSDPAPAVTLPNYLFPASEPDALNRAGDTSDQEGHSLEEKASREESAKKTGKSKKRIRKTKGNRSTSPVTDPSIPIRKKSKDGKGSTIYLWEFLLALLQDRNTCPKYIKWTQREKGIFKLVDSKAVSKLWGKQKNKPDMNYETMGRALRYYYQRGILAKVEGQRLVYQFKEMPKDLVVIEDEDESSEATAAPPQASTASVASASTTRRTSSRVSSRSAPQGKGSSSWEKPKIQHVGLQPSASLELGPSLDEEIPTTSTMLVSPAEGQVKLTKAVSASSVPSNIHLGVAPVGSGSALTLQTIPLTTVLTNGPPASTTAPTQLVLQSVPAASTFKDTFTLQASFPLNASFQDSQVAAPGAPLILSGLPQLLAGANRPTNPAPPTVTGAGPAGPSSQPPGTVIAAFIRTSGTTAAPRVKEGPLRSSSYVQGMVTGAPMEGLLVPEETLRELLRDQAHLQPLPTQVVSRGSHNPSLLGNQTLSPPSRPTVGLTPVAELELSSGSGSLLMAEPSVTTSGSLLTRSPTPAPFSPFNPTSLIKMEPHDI
Chain of ELF1 (P32519 whole entry): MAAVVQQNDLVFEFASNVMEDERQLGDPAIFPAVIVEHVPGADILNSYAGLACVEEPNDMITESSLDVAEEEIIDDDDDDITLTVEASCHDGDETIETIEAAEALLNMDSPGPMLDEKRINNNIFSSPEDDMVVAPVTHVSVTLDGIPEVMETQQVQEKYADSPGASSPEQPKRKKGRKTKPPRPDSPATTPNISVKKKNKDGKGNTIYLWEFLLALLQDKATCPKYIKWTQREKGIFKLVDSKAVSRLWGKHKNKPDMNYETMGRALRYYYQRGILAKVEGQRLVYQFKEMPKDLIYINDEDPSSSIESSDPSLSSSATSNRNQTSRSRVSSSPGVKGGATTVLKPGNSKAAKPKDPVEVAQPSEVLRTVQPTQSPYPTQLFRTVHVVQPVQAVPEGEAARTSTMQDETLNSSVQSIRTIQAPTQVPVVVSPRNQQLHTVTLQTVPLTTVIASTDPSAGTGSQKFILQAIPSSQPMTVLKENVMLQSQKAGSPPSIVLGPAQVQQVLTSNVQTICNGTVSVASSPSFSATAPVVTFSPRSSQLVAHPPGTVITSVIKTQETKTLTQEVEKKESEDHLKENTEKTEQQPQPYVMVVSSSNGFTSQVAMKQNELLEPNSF
Chain of HSF1 (Q00613 whole entry): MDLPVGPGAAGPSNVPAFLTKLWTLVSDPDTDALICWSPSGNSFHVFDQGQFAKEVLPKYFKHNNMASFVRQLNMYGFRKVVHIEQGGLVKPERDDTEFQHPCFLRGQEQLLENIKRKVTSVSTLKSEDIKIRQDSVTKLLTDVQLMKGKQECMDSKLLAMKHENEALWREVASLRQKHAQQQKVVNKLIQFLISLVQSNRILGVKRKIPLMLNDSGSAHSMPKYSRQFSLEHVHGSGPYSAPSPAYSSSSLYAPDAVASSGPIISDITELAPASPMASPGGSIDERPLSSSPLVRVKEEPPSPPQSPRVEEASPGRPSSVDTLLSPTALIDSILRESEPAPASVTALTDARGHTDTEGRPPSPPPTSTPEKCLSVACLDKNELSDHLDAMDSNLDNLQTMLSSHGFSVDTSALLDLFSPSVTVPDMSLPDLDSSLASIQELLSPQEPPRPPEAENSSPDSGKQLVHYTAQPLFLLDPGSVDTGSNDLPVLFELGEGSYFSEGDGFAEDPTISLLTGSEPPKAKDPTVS
Chain of CRX (O43186 whole entry): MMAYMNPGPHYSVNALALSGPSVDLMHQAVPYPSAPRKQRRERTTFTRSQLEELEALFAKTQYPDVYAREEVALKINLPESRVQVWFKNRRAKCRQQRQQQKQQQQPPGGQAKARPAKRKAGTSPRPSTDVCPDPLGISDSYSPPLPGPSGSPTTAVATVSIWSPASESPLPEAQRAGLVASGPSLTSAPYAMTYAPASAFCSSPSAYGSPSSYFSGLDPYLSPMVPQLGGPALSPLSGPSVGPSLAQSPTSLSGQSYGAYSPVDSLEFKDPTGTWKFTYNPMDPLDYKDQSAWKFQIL

TCTTGT
binding signal (FLI1): 1.48 fold enrichment (6-mer frequency, TF over GST control) | binding signal (ELK1): 1.64 fold enrichment (6-mer frequency, TF over GST control) | binding signal (GABPA): 1.53 fold enrichment (6-mer frequency, TF over GST control) | binding signal (ERG): 1.54 fold enrichment (6-mer frequency, TF over GST control) | binding signal (ELF1): 1.53 fold enrichment (6-mer frequency, TF over GST control) | binding signal (EHF): 1.57 fold enrichment (6-mer frequency, TF over GST control) | binding signal (SPI1): 1.5 fold enrichment (6-mer frequency, TF over GST control) | binding signal (SPIB): 1.55 fold enrichment (6-mer frequency, TF over GST control) | binding signal (ELK3): 1.58 fold enrichment (6-mer frequency, TF over GST control) | binding signal (FEV): 1.52 fold enrichment (6-mer frequency, TF over GST control) | binding signal (ETV5): 1.49 fold enrichment (6-mer frequency, TF over GST control) | binding signal (HSF1): 1.55 fold enrichment (6-mer frequency, TF over GST control) | binding signal (SPIC): 1.39 fold enrichment (6-mer frequency, TF over GST control) | binding signal (ELF4): 1.66 fold enrichment (6-mer frequency, TF over GST control) | binding signal (ELK4): 1.49 fold enrichment (6-mer frequency, TF over GST control) | binding signal (ETV2): 1.4 fold enrichment (6-mer frequency, TF over GST control) | binding signal (ELF3): 1.55 fold enrichment (6-mer frequency, TF over GST control) | binding signal (CRX): 1.48 fold enrichment (6-mer frequency, TF over GST control) | binding signal (ETV1): 1.57 fold enrichment (6-mer frequency, TF over GST control)

Source: article PMC7862700, “An all-to-all approach to the identification of sequence-specific readers for epigenetic DNA modifications on cytosine”
